Compound activity deposited in PubChem BioAssay by Paczesny and Yang Labs, IUPUI and University of Michigan.
This is one part of a sample in which hits are shown more often than they occur.
ST2 inh: IL1RL1 inhibition; Q01638; AlphaLISA ST2-Fc/biotin-IL-33 interaction, 1 h; inhibition, % for hits at 17 µM; 2.3% of 78,000 active; in the data active = inhibition above about 30%
Target sequence (Q01638 whole entry, looked up): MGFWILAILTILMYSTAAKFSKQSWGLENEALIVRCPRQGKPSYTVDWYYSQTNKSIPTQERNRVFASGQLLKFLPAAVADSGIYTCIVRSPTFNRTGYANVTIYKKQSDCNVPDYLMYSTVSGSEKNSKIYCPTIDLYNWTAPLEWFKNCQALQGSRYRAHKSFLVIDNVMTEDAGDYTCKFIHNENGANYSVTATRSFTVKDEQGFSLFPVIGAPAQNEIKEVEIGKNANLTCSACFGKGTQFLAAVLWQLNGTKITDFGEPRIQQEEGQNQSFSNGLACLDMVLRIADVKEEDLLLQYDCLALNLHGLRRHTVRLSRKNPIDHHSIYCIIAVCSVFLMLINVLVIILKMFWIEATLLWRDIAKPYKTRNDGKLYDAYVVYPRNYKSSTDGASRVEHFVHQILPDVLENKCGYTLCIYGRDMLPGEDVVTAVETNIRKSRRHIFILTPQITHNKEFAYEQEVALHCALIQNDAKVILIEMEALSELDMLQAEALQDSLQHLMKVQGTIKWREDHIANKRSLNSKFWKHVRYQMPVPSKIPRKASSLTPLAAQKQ
Numbers without * were called inactive; i = inactive; ! = not active in a repeat.

SMILES | ST2 inh
CC(=O)c1ccc(Oc2ccc(N)cc2)cc1 | i
NNC(=O)C1CC1c1ccccc1 (stereo not drawn) | i
CCc1nc2ccccc2c(NC(=O)CN2CCCCCC2)c1C | i
CCOc1cc2c(cc1OCC)C1C(C(=O)N(C)C3CCCCC3)c3ccccc3C(=O)N1CC2 (stereo not drawn) | i
NNC(=O)CN1CCN(Cc2ccc3c(c2)OCO3)CC1 | i
COc1ccccc1/C=C1\N=C(c2cccc([N+](=O)[O-])c2)OC1=O | i
CCSc1nc2c(c(=O)[nH]1)C(c1cccc(Br)c1)C1=C(CC(C)(C)CC1=O)N2 (stereo not drawn) | i
COc1ccc(C(=O)Nc2nc3ccc(S(C)(=O)=O)cc3s2)c(OC)c1 | i
Cc1nc(N2C(=O)C(O)=C(C(=O)c3cccs3)C2c2cccc([N+](=O)[O-])c2)sc1C (stereo not drawn) | i
Fc1ccccc1OCCCOc1ccccc1F | i
COc1ccc(Nc2ncnc(N)c2[N+](=O)[O-])cc1OC | i
COc1ccccc1-n1cc2c([N+](=O)[O-])cc([N+](=O)[O-])cc2n1 | 35.0%*
O=C(CN1C(=O)/C(=C/c2ccccc2F)Sc2ccccc21)NCc1ccccc1Cl | i
COc1ccc(CC2CN(Cc3cnn(-c4ccccc4)c3)CCO2)cc1 (stereo not drawn) | i
CN(C)c1ccc(CN2C[C@H](O)C[C@H]2c2nc(-c3ccccn3)no2)cc1 | i
COc1cccc(-c2nc(CN(C)C3CCCc4ccccc43)c(C)o2)c1OC (stereo not drawn) | i
Cc1ccc(-n2c(SC(C)C)nc3c(c2=O)SCC3)cc1 | 36.0%*!
CN(Cc1nccn1Cc1ccccc1)C(=O)c1cc(C2CC2)[nH]n1 | i
Cc1ccc([C@@H]2Nc3ccc(C(=O)O)cc3[C@@H]3C=CC[C@@H]32)cc1 | 34.0%*
Cc1c(C)n(CC(O)CNc2ccc(Br)cc2)c2ccccc12 (stereo not drawn) | 31.0%*
CN(C)c1ccc(/C=C/c2c([N+](=O)[O-])c(=O)n(C)c(=O)n2C)cc1 | i
Cn1cc(CC(=O)N2CCC(N3CCCCC3)CC2)c2ccccc21 | i
NC(=O)c1ccnc(-c2ccc(F)cc2Cl)c1 | i
CCSCCOC(=O)C1=C(C)NC(=O)NC1c1cc(Cl)c(O)c(OC)c1 (stereo not drawn) | i
FC(F)(F)c1ccc2nnc(-c3ccc(Cl)cc3Cl)n2c1 | i
SMILES | ST2 inh
Cc1c(CCO)c2ccccc2n1-c1ccccc1 | i
NS(=O)(=O)c1ccc(NC(=O)c2ccccc2[N+](=O)[O-])cc1 | 32.0%*
O=C(O)c1cccc(N2C(=O)C3C4C=CC(O4)C3C2=O)c1 (stereo not drawn) | i
COCc1cc(C)nc2sc(C(=O)c3ccccc3)c(N)c12 | i
Cc1ccc(S(=O)(=O)N2CCN(c3ccc([N+](=O)[O-])c(N4CCOCC4)c3)CC2)cc1 | i
Cc1nc2ccccc2c2c1C(=O)N(c1ccccc1)C2=O | i
O=C(NCCN1Cc2ccccc2OC(c2ccsc2)C1)C(c1cccnc1)N1CCOCC1 (stereo not drawn) | i
CCCCN1C(=O)/C(=c2\sc3nc(-c4ccc(OC)cc4)nn3c2=O)c2ccccc21 | i
O=[N+]([O-])c1cccc(N=Cc2nc(-c3ccccc3)oc2O)c1 | i
O=C(CCCCCN1C(=O)c2ccccc2C1=O)Nc1cccc(C(F)(F)F)c1 | i
COc1ccc(NC(=O)c2oc3ccccc3c2NC(=O)COc2ccccc2F)cc1 | i
CCOc1ccc(S(=O)(=O)N=C2C=CC(=O)c3ccccc32)cc1 | 49.0%*
Cc1cccc(/C=C2\N=C(c3ccc4c(c3)OCO4)OC2=O)c1 | i
O=S(=O)(c1ccccc1)c1nc(-c2ccc(F)cc2)oc1N1CCCCC1 | i
COc1ccc(CC2(C)OC(c3ccc([N+](=O)[O-])cc3)=NN2C(C)=O)cc1 (stereo not drawn) | 49.0%*
COc1ccc(-c2c(C#N)c(N)nc(OC)c2C#N)c(OC)c1 | i
COc1cc(C2Nc3ccccc3NC3=C2C(=O)CC(c2ccccc2)C3)ccc1OC(C)=O (stereo not drawn) | i
CC1CCCC(C)N1C(=O)c1cc(-c2ccc(F)cc2)on1 (stereo not drawn) | i
Cc1nc2nc(SCC(=O)NCc3cccs3)nn2c(C)c1Cc1ccccc1 | i
O=C(CSc1nc2ccccc2s1)Nc1ccc(Br)cc1 | i
Cc1ccc(C2C3=C(Nc4c2c(=O)[nH]c(=O)n4C)c2ccccc2C3=O)cc1 (stereo not drawn) | 38.0%*
COc1ccc2cc3cc(C(=O)Nc4ccc(F)cc4)sc3nc2c1 | 35.0%*
CN(C(=O)CN(C)S(=O)(=O)c1ccc2c(c1)CCC(=O)N2)C1CCCCC1 | i
CCOc1ccc(N2C(=O)S/C(=C\c3ccc(O)cc3)C2=O)cc1 | i
COc1ccc(NC(=O)CCC2CCCN(Cc3cc(C)c(C)o3)C2)c(C)c1 (stereo not drawn) | i
SMILES | ST2 inh
CC(=O)N1CCC(N2C[C@H](O)C[C@H]2c2nc(-c3ccc4c(c3)OCO4)no2)CC1 | 42.0%*
CC(C)C[C@H]1CN(C(=O)c2ccc(-c3nnn(C)n3)cc2)CC[C@@]1(C)O | i
COc1c(Cl)cc(C(=O)Nc2ccc(F)cc2)cc1Cl | i
CC(=O)Nc1cnn(-c2ccc(C(=O)N3CCC(c4ccccc4Cl)C3)cc2)c1 (stereo not drawn) | i
Cc1ccc(CN2C(=O)CSc3ccc(C(=O)NCc4cccnc4)cc32)cc1 | i
Cc1nnsc1CN(C)C(=O)CCC(=O)NC1CCCC1 | 97.0%*
O=[N+]([O-])c1cccc2c(Br)[nH]nc12 | i
O=C1CC[C@@H](CN(Cc2ccccn2)C(=O)c2cn(Cc3ccccc3Cl)nn2)N1 | i
CCn1cc(C(=O)NC2CCCC2)c(=O)c2cc(S(=O)(=O)N3CCc4ccccc4C3)ccc21 | i
OC(C#Cc1ccccc1)C#CC(O)(c1ccccc1)c1ccccc1 (stereo not drawn) | i
O=C(O)CCNC(=O)/C(=C/c1ccc2c(c1)OCO2)NC(=O)c1ccccc1Cl | i
CC(=O)Nc1c(C(=O)Nc2cccc(F)c2)oc2ccccc12 | i
CCOc1ccc2oc(-c3ccccc3)c(C(=O)O)c2c1 | i
COc1cccc(-c2ccc3c(c2)CCCN3C(C)=O)c1OC | i
CC1CC(C)CN(C(=O)c2ccc([N+](=O)[O-])cc2)C1 (stereo not drawn) | i
CCc1cccc(NC(=O)CN2CCCN(Cc3ccccc3)S2(=O)=O)c1 | i
CCOc1ccc(Cn2c(CNS(=O)(=O)c3ccc(OCC)cc3)nc3cccnc32)cc1 | i
c1cncc(-c2nnc([C@H]3CCN(CC4CC4)C3)o2)c1 | i
COc1ccc2nc(NS(=O)(=O)c3ccc(C)cc3)sc2c1 | i
CC1(C)CC(=O)C=C(/C=C/c2ccc(N3N=N3)cc2)C1 | 40.0%*
CC(=O)Cc1nsc(NCc2ccccc2)n1 | i
Cc1[nH]n(-c2ccc([N+](=O)[O-])cc2)c(=O)c1C=NCC(O)c1ccccc1 (stereo not drawn) | i
O=C(c1cc2ncc(Br)cn2n1)N1CCOCC1 | 38.0%*
CCOC(=O)c1cnc2c(Cl)cccc2c1Nc1ccccc1 | i
CC(=O)N1c2ccc(S(=O)(=O)NC3CCCCC3C)cc2CC1C (stereo not drawn) | i
OC[C@@H]1O[C@H](CNC2CCOCC2)[C@H](N2CCN(c3ccccc3)CC2)[C@@H]1O | i
O=C(NC1CCCC1)c1ccc2c(c1)N(Cc1ccc(F)cc1Cl)C(=O)CS2 | i
Oc1c(C=NCCc2ccccc2)[nH]c2ccc(Br)c(Cl)c12 | 32.0%*
